High-throughput results from PubChem BioAssay.
PNC inhibitor = perinucleolar compartment assembly inhibition | PC3M PTB-GFP, PNC prevalence imaging, 16 h; hits give low values | activity change (PNC), negative = inhibition, % at 10 µM | actives 3.1% (n = 140,000) | AID 2417;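 active means readout at or below -70, meaning at least 70% loss of cells showing the perinucleolar compartment, a nuclear body marking cancer cells; inconclusive means readout between -30 and a set limit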
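Compounds are pinned in duplicate onto adhered PC3M cells stably expressing GFP-tagged PTB and incubated 16 h at 37 C. Cells are then fixed, nuclei stained with Hoechst, and PNC-positive cells counted.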
HPGD block = blocks human HPGD enzyme activity. AID 894. purified HPGD, NADH fluorescence kinetic, PGE2 substrate. actives 4.3% (n = 150,000). Potency, µM, usual class: inhibitors. P15428
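NADH formation kinetics: reaction with 30 uM PGE2 and 1 mM NAD+ (final), 20 nM enzyme, Tris-HCl pH 8 with Tween 20, after 15 min compound preincubation at room temperature. Fluorescence change, last versus first of five reads.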
ALDH1A1 block = inhibitors of human aldehyde dehydrogenase 1A1; P00352; Purified ALDH1A1, NADH fluorescence, propionaldehyde substrate; Potency, µM (top dose mostly 75.3 µM), usual class: inhibitors; actives 7.3% (n = 220,000); AID 1030
Target sequence (P00352 whole entry, looked up): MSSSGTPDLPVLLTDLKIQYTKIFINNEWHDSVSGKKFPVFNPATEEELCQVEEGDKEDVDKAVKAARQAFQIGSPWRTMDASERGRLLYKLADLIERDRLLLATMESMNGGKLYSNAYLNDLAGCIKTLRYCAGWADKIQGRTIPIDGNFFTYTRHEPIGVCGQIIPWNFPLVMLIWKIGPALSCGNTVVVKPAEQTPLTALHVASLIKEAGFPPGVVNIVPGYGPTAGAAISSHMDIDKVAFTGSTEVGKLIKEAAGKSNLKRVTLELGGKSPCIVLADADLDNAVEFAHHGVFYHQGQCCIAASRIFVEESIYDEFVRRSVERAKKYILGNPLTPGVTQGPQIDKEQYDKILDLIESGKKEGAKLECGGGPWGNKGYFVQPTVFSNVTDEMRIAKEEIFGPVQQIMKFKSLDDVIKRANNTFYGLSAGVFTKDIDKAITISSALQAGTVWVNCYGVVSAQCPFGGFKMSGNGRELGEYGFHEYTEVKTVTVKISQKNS
Numbers stand for hits; n = inactive; u = inconclusive; x = no result given; [ ] = remark or other dose. Rows were chosen to be rich in hits. Some 11% of all compounds tested hit in one or more screens of this group. Unless noted, the call rests on the fitted dose curve; in most records, active means well fitted inhibition curve with a large enough effect (not every such curve was filed as active); inconclusive means small, poorly fitted or top-dose-only effect, or another doubt; inactive means no such curve, though single readings can be large or run the other way.

SMILES	PNC inhibitor	HPGD block	ALDH1A1 block
O=C(NCc1ccccc1)c1ccc2c(=O)n(CC3CCCO3)c(=S)[nH]c2c1 (stereo unspecified)	n	n	2.8µM
C[C@H](NC(N)=O)C(=O)OCC(=O)NCc1cccs1	x	x	n
Cc1ccc(C)c(C(=O)COc2ccc(C)nc2[N+](=O)[O-])c1	u	n	1.58µM
O=C(c1cccc([N+](=O)[O-])c1)N1CCN(Cc2ccc3c(c2)OCO3)CC1	x	x	n
O=C1C=C(NCc2ccc(Cl)cc2)CC(c2ccco2)C1 (stereo unspecified)	n	n	n
C#CCNC(=O)C1=C[C@H](C2CCCCC2)[C@@H](CCCO)[C@H](OCC)O1	x	x	n
COc1ccccc1-c1nnc2sc(COc3ccccc3)nn12	n	n	n
CN1CCN(c2nc(-c3ccc(Br)cc3)nnc2-c2ccccc2)CC1	n	n	22µM
CN(C)CCCNc1ncnc2scc(-c3ccccc3)c12	x	x	18µM
CC(C)CC1NC(=O)N(CC(=O)N2c3ccccc3NC(=O)C2(C)C)C1=O (stereo unspecified)	x	x	n
COc1ccc(-c2cc(=O)c3c(O)cc(O[C@H]4OC(COC5OC(C)C(O)C(O)[C@H]5O)C(O)C(O)C4O)cc3o2)cc1O (stereo partly specified)	x	n	u
CCCCCCN1C=CC=C/C1=C/C=C(C#N)C#N	n	11µM	n
c1ccc(-n2nnnc2NC2CCCCC2)cc1	n	n	n
O=C(c1ccc(F)cc1)C1CCN(CCn2c(=S)[nH]c3ccccc3c2=O)CC1	x	14.1µM	n
COc1ccccc1-n1c(SCC(=O)Nc2ccc3c(c2)OCO3)nc2c(c1=O)SCC2	n	n	20µM
O=C(NC12CC3CC(CC(C3)C1)C2)C12CC3CC(C1)CC(n1cnc(Cl)n1)(C3)C2	n	n	n
COc1ccccc1NC(=S)c1ccccc1	n	22.4µM	28.2µM
COc1ccc2c(c1)c1nnc(SC)nc1n2C	-88.4	n	n
O=C(CCc1ccc(CCC(=O)c2cccs2)s1)c1cccs1	n	u	n
Cc1[nH][nH]c(=O)c1C(c1c(C)[nH][nH]c1=O)c1cn(Cc2cccc3ccccc23)c2ccccc12	n	n	0.32µM
CCCC(CCC)C(=O)Nc1ccncc1	n	n	n
Cc1ccc(NC(=O)CC2=NC(=O)C(CC(=O)Nc3ccccc3F)S2)cc1 (stereo unspecified)	x	x	n
O=C(NCc1ccccc1)C1CCN(S(=O)(=O)c2cccc3cccnc23)CC1	n	n	n
O=C(/C=C/c1ccc2c(c1)OCO2)Nc1ccc(Cl)cn1	x	x	n
Cc1cccc(/C(N)=N/OC(=O)CCCN2C(=O)c3ccccc3C2=O)c1	n	n	n
SMILES	PNC inhibitor	HPGD block	ALDH1A1 block
CC(O)CN(Cc1cccc(Cl)c1)CC(C)O (stereo unspecified)	n	n	n
CN(C[C@@H](Cc1cccc2ccccc12)N(C[C@H](Cc1ccccc1)N(CCc1ccccc1)N=O)N=O)N=O	x	x	n
Cc1nc(C(=O)N(C)C)nn1-c1cc(Cl)ccc1Cl	n	n	n
CCCOc1ccc(-c2nnn(CC(=O)N3CCC(C)CC3)n2)cc1	n	n	u
COCC(C)n1c(SCC(=O)NNC(=O)c2ccc(F)cc2)nc2ccccc2c1=O (stereo unspecified)	-94	n	n
O=C(O)c1ccccc1C(=O)Nc1cccc([N+](=O)[O-])c1	x	x	n
O=C(CNC(=S)N(Cc1ccccc1)Cc1cccnc1)NC1CCCCC1	n	n	12.6µM
N#CC1=C(N)C2=CCCC[C@H]2[C@H](c2ccccc2)C1(C#N)C#N	u	n	u
O=C(CCSc1ccc(Cl)cc1)NC1CCCCC1	-109	4.5µM	n
CCn1c(=O)cc(SCC(=O)NCc2ccc(C)o2)c2ccccc21	n	28µM	n
Cc1[nH]c(N)nc(=S)c1CCC(=O)O	x	n	n[13.5 µM]
COc1ccc(C(=O)NCc2nnc(SCC(=O)Nc3nc4ccc(C)cc4s3)o2)cc1OC	u	n	n
CC1CCc2c(sc3nc(CN4CCOCC4)nc(N4CCc5ccccc5C4)c23)C1 (stereo unspecified)	n	n	u
O=C(O)c1cc(-c2ccc(/C=N/N3C(=O)C4C5C=CC(C6CC56)C4C3=O)o2)ccc1Cl (stereo unspecified)	x	x	12.6µM
C=CCn1c(-c2csc3ccccc23)n[nH]c1=S	n	n	n
O=C(O)CCCn1cc(NC(=O)c2c(F)cccc2F)cn1	x	x	n
CC(=O)c1cnc2cc(C)nn2c1C	n	n	n
CCOC(=O)N1CCN(S(=O)(=O)c2ccc(C(=O)Nc3nnc(CC)o3)cc2)CC1	-82	n	n
CC1(C)OC2CC3C4CC(F)C5=CC(=O)CC[C@@]5(C)C4C(O)C[C@@]3(C)[C@]2(C(=O)CO)O1 (stereo partly specified)	x	n	n
CCN1CCN(C(=O)c2sc3nc(C)nc(N4CCC(C)CC4)c3c2C)CC1	-88.2	n	n
Cc1[nH]nc(N=CC2=C(O)CC(c3ccco3)CC2=O)c1-c1ccc(Cl)cc1 (stereo unspecified)	n	n	u
O=C(Nc1ccc(S(=O)(=O)NC2=NCCCCC2)cc1)c1ccc2ccccc2n1	x	x	n
Cn1c(=O)c2c3c(sc2n2c(SCC(N)=O)nnc12)CC(C(C)(C)C)CC3 (stereo unspecified)	u	n	u
O=C(CCN1C(=O)C2C3C=CC(C3)C2C1=O)N1CCN(c2ccc([N+](=O)[O-])cc2)CC1 (stereo unspecified)	x	x	6.3µM
Cc1ccc(S(=O)(=O)NCC(=O)N(CC(=O)NCC2CCCO2)Cc2ccccc2)cc1 (stereo unspecified)	u	n	u
SMILES	PNC inhibitor	HPGD block	ALDH1A1 block
NNC(=O)c1sc2cc(C(F)(F)F)cnc2c1-c1cccs1	x	x	0.199µM
CCN1C(=O)C(CC(=O)Nc2ccc(OC)cc2)N(Cc2ccco2)C1=S (stereo unspecified)	n	n	u
CCOc1ccc(S(=O)(=O)Nc2ccc(S(=O)(=O)N3CCCCC3)cc2)cc1	n	n	2.2µM
CCOc1ccc(C2=NNC(c3cccs3)=Nc3ccc(OC)cc32)cc1OCC	-100	n	n
C[C@H](N)c1nnc(SCc2ccc(Cl)cc2Cl)o1	n	n	n
O=C(N=Nc1c(O)[nH]c2ccc(Cl)cc12)c1cc(-c2cccs2)nc2ccccc12	n	n	n
COc1ccc(C(=O)N2CCN(C(=O)c3ccncc3)CC2)cc1	n	n	n
Cn1ccnc1C(=O)c1cc(SCC(=O)N2CCOCC2)nc2ccccc12	x	x	n
Cc1ccc(-n2c(=O)[nH]c3cc(C(=O)NC4CCN(Cc5ccccc5)CC4)ccc3c2=O)cc1	n	n	n
CCc1nnc(NS(=O)(=O)c2ccc(N3C(=O)c4ccc(C(=O)O)cc4C3=O)cc2)s1	x	x	n
CCS(=O)(=O)c1ccc(NC(=O)c2ccccc2Cl)c(O)c1	n	n	15.8µM
Cn1cnnc1SCC(=O)Nc1ccccc1F	x	x	n
CC(=O)c1cccc(N=c2scc(-c3ccc(S(=O)(=O)N4CCOCC4)cc3)n2CCO)c1	n	n	25µM
COc1cc2c(C(=O)NCc3ccc4c(c3)OCO4)cn(CC(C)C)c(=O)c2cc1OC	-113	n	0.14µM
CC(C)(C)NC(=O)c1ccccc1-c1nc(-c2ccccc2Cl)no1	n	n	u
O=C(COC(=O)Cc1ccc(Cl)cc1Cl)Nc1ccccc1OC(F)F	n	n	n
CCC1=NN(C(=O)COc2ccccc2)C(O)(c2ccc(Br)cc2)C1 (stereo unspecified)	x	x	n
Cc1ccccc1CS(=O)(=O)Cc1ccc(C(=O)NCCCN2CCOCC2)o1	-89.8	n	n
O=C1C(CCCNC(=S)NCc2ccccc2)NC(=S)N1Cc1ccccc1 (stereo unspecified)	n	u	31.6µM
O=C(NCc1ccc(F)cc1)C1CCC(=O)N1C1CCCCC1 (stereo unspecified)	n	n	n
C/C(=C\c1ccccc1)CN1CCC(C(=O)N2CCC(C)CC2)CC1	n	n	35µM
CCC(=O)NC(NC(=S)Nc1c(C)n(C)n(-c2ccccc2)c1=O)C(Cl)(Cl)Cl (stereo unspecified)	u	n	n
Brc1cccc(CN2CCCCCCC2)c1	n	n	n
COc1ccc(-c2c(-c3ccc(OCC(=O)NN)cc3O)n[nH]c2C(F)(F)F)cc1	u	n	12.6µM
COc1ccc(NC(=O)/C(C#N)=C\C=C\c2ccco2)cc1	n	n	n
